Bioassay records deposited in PubChem BioAssay by several laboratories.
Only some compounds are listed: those with a hit (about 2.1% of all), similar ones and a draw of the others.
ROMK mod: modulates human ROMK potassium channel activity; Tet-inducible ROMK, thallium flux fluorescence; actives lie on both sides; B-score at 10 µM; actives 2% (n = 130,000); AID 1918;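 active means signal ratio slope over the read window, or its plate-corrected B-score, at least 3 SD from the plate mean, either direction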;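 further: B-score of the F/F0 ratio slope over 7 to 12 s after thallium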
Target sequence (P48048 whole entry, looked up): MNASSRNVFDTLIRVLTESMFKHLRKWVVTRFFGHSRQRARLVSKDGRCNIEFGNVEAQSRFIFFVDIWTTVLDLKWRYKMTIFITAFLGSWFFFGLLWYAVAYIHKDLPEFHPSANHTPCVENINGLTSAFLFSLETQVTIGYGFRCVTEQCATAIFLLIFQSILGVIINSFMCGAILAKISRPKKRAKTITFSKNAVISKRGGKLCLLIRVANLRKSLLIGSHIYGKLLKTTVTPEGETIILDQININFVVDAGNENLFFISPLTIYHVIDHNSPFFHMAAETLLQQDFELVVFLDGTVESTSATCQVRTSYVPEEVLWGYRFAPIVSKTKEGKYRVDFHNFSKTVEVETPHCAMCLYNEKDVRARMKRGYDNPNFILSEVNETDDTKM
HMGR II inh: E. faecalis class II HMG-CoA reductase inhibition; purified E. faecalis HMGR, NADPH absorbance 340 nm kinetic; inhibition, % at 10 µM; actives 0.41% (n = 190,000);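 active means inhibition above a set limit, the median over all tested compounds plus 3 SD, cut at about 9.5% in these data; inconclusive means no clear call, values can overlap the other calls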;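 further: enzyme runs in reverse so mevalonate oxidation gives rising NADPH absorbance; 0% = complete reaction with DMSO and 100% = background rate lacking mevalonate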
m-calpain inh: blocks pig calpain II enzyme activity | purified calpain II, fluorogenic peptide substrate, 30 min | inhibition, % at 16 µM | actives 0.37% (n = 220,000) | AID 1236;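 active means inhibition above about 50%, limit read from the data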
Arbovirus inh: blocks arbovirus infection; actives 0.37% (n = 200,000); AID 1251; arbovirus infection cell-based antiviral screen; inhibition, % at 10 µM; in the data active means inhibition above about 30%
HSV augment: increases HSV replication in cells. HSV replication augmentation in cells, fold increase. actives 0.005% (n = 220,000). maximum fold increase; in the data active means maximum fold increase above about 1.5; inconclusive means no clear call, values can overlap the other calls; tested in PC3 cells
ROMK hit retest: human ROMK channel modulation, retest confirmation. shares compounds with ROMK mod. ROMK thallium flux, fluorescence ratio; hits give low values. normalized thallium flux (F/F0 slope) at 10 µM. actives 54% (n = 3,000). AID 1917;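 active means Flux at 10 µM at least 3 SD below or above vehicle control mean in one or both replicates; inconclusive means no clear call, values can overlap the other calls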
Starred values were filed as active, the others as inactive; i = inactive; u = inconclusive; x = no result given.

SMILES | ROMK mod | HMGR II inh | m-calpain inh | Arbovirus inh | HSV augment | ROMK hit retest
CCN(CC)CCCNC(=O)c1cc2c(-c3ccc(Cl)cc3)nn(C)c2s1 | x | -1.6 | -432.3 | -27.4 | i | 0.0588*
O=C(CCC1CCCCC1)NNC(=O)NC12CC3CC(CC(C3)C1)C2 | -3.09* | -0.9 | 8.6 | 8.0 | i | 0.0706
O=C(CCCN1C(=O)C2CCCCN2C1=O)N1CCN(c2ccc([N+](=O)[O-])cc2)CC1 (configuration not stated) | 0.171 | 3.0 | 34.6 | 8.0 | i | x
CCCC(=O)OCCNc1cc(Sc2nccn2C)c2nonc2c1[N+](=O)[O-] | -4.7* | -5.1 | -5.2 | -37.9 | i | 0.0505*
Cc1ccc2cc3c(N)c(C(=O)N4CC(=O)Nc5ccccc54)sc3nc2c1 | x | -8.9 | 0.7 | -17.9 | x | 0.0465*
O=C(O)CCCN1C(=O)/C(=C/c2cn(-c3ccccc3)nc2-c2cccs2)SC1=S | -3.45* | -1.1 | 30.6 | -0.2 | x | u
O=C(Nc1cc(Cl)cc(Cl)c1)N1CCCC1 | x | x | -6.1 | x | i | x
CCOC(=O)c1c(C)n(C)c2ccc(OCC(O)Cn3nc(C)cc3C)cc12 (configuration not stated) | x | -5.0 | -15.5 | -12.4 | i | 0.0668*
O=C(COc1ccccc1C(=O)NCc1ccccn1)Nc1ccc(Br)cc1 | -0.928 | -0.6 | 2.3 | 18.1 | i | x
CCC(C)(C(=O)NC1CCCC1)N(Cc1cccs1)C(=O)Cc1cccs1 (configuration not stated) | 1.13 | -7.0 | 9.3 | -8.3 | i | x
O=C(NCC(c1ccco1)N1CCCCC1)c1ccc(OCc2ccccc2)cc1 (configuration not stated) | -3.24* | 2.0 | 43.9 | 12.8 | i | 0.0701
COc1ccc(-c2nn(C)c(=O)c3ccccc23)cc1CNC(=O)NC1CCCCC1 | 0.421 | 1.8 | -170.8 | -16.3 | i | x
O=C1c2ccccc2C(=O)N1CCSc1nc2ccccc2c(=O)n1CCCN1CCOCC1 | -0.153 | 0.5 | -30.2 | 8.4 | i | x
O=C1c2ccc(-c3ccc4c(c3)C(=O)N(CCO)C4=O)cc2C(=O)N1CCO | x | x | -44.8 | x | i | x
Cc1ccc(OCCCN2CCCC2)c(C)c1 | -0.0847 | -3.5 | -5.0 | 3.0 | i | x
CN(C)CCNC(=O)/C(=C/c1ccc(-c2ccc(Cl)cc2)o1)NC(=O)c1ccccc1 | -4.38* | -0.1 | -40.8 | -44.8 | i | 0.0605*
Cc1nc(CN2CCCCC2)cc(=O)[nH]1 | 0.00716 | -0.2 | 16.5 | 4.4 | i | x
Cc1ccc2cc(CN(CC3CCCO3)C(=S)NCc3ccco3)c(=O)[nH]c2c1C (configuration not stated) | x | -7.5 | -18.7 | 5.1 | i | 0.0713
O=C(C/C=N/OCc1ccccc1F)c1cnc(-c2ccc(Cl)cc2)s1 | x | 3.9 | -4.5 | 4.7 | i | x
COc1ccc(CN2CCN(CC(O)Cn3c4ccccc4c4ccccc43)CC2)cc1 (configuration not stated) | -3.57* | -3.0 | 16.5 | -34.8 | i | 0.0601*
COc1ccc(CNc2ccc(C)c(C)c2)cc1 | -0.629 | -2.0 | 1.7 | 3.2 | i | x
O=C(CCl)Nc1nc(-c2ccco2)c(-c2ccco2)s1 | -4.19* | 2.1 | 2.9 | -5.2 | i | 0.0529*
CC(C)CNC(=S)NC1CC2CCCC(C1)N2C1CCCCC1 (configuration not stated) | -3.32 | 1.7 | 40.1 | 14.2 | i | 0.0542*
CCN1CCN(C(c2nnnn2Cc2ccc3c(c2)OCO3)C(C)C)CC1 (configuration not stated) | x | -3.7 | -15.2 | 3.8 | i | x
COc1ccccc1NC(=O)OCC#CCOC(=O)Nc1ccccc1OC | 0.454 | x | 28.8 | x | i | x
SMILES | ROMK mod | HMGR II inh | m-calpain inh | Arbovirus inh | HSV augment | ROMK hit retest
COc1cc(CNc2ccc(C)c(C)c2)cc(OC)c1OC | 3.38* | -3.1 | -15.2 | -18.5 | i | 0.0927
Cc1ccc(NC(=O)C(=O)NCCN2CCN(S(C)(=O)=O)CC2)cc1 | -0.306 | -2.1 | 9.8 | 1.1 | i | x
CC1Oc2cc3oc4c(O)c(O)ccc4c(=O)c3c(O)c2C1(C)C (configuration not stated) | x | x | x | x | i | x
COc1cc(C2C3=C(Nc4ncnn42)c2ccccc2CC3)cc(OC)c1OC (configuration not stated) | 3.91* | 0.9 | -12.2 | -10.7 | i | 0.0869
CC(=O)NC12CC3CC(C1)CC(C(=O)OCC(=O)Nc1ncc(Cl)cc1Cl)(C3)C2 | -4.02* | -6.4 | -26.2 | 0.9 | i | 0.0716
CS(=O)(=O)c1nc(-c2ccco2)cc(C(F)(F)F)n1 | -3.57* | -2.6 | -31.6 | -46.4 | i | 0.0572*
CCOc1ccc(N/C(=N/c2nc(C)cc(C)n2)NC(C)=O)cc1 | x | x | 8.3 | x | i | x
CCn1nc(C(=O)OCc2cccc(S(=O)(=O)N(C)C)c2)c2ccccc2c1=O | x | x | 1.6 | x | i | u
O=C(NCc1cccnc1)/C(=C\c1ccc(-c2ccc(Br)cc2)o1)S(=O)(=O)c1ccccc1 | x | -2.4 | -75.8 | -44.0 | i | x
